Measurements: PubChem BioAssay (NCATS)
Results filed as inconclusive are left out. A number with no mark means an inactive call. Calls of active or inactive are those of the source. Calls come from the whole dose curve; as a rule, active = well fitted cell-killing curve with a large enough effect; inconclusive = small, poorly fitted or top-dose-only effect, or effect the other way; inactive = no such curve, though single readings can be large or run the other way.

Columns and labels:
[1] = Quantitative High-Throughput drug screen in 47 multiple myeloma cell lines against the NCATS MIPE library collection: L363_DSMZ cell viability assay (AID 1918984); note: nearly all actives have a fitted effect of over 40% in size
How it was run: (§1)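 ATP-based CellTiter-Glo luminescence after 48 h drug exposure (37 °C, 5% CO2) of 500 myeloma cells per well. DMSO-only wells set 100% viability, media-only wells 0%; MIPE 4.0 library added by pin tool.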

[2] = Quantitative High-Throughput drug screen in 47 multiple myeloma cell lines against the NCATS MIPE library collection: XG6_PLB cell viability assay (AID 1919865); note: nearly all actives have a fitted effect of over 40% in size
How it was run: as §1

[3] = Quantitative High-Throughput drug screen in 47 multiple myeloma cell lines against the NCATS MIPE library collection: XG1_PLB cell viability assay (AID 1919866); note: nearly all actives have a fitted effect of over 35% in size
How it was run: as §1

[4] = Quantitative High-Throughput drug screen in 47 multiple myeloma cell lines against the NCATS MIPE library collection: VP6_DJ cell viability assay (AID 1919867); note: nearly all actives have a fitted effect of over 40% in size
How it was run: as §1

[5] = Quantitative High-Throughput drug screen in 47 multiple myeloma cell lines against the NCATS MIPE library collection: UTMC2_PLB cell viability assay (AID 1919868); settings: CellTiter-Glo ATP luminescence, 48 h; viability (% of DMSO control): at 45.8 µM (top of the series); note: nearly all actives have a fitted effect of over 55% in size
How it was run: as §1

[6] = Quantitative High-Throughput drug screen in 47 multiple myeloma cell lines against the NCATS MIPE library collection: OPM1_PLB cell viability assay (AID 1918989); note: nearly all actives have a fitted effect of over 40% in size
How it was run: as §1

[7] = Quantitative High-Throughput drug screen in 47 multiple myeloma cell lines against the NCATS MIPE library collection: SKMM1_PLB cell viability assay (AID 1919863); settings: SKMM1 myeloma viability, CellTiter-Glo ATP, 48 h; viability: active compounds read low; note: nearly all actives have a fitted effect of over 35% in size
How it was run: as §1

[8] = Quantitative High-Throughput drug screen in 47 multiple myeloma cell lines against the NCATS MIPE library collection: U266_ATCC cell viability assay (AID 1919864); note: nearly all actives have a fitted effect of over 35% in size
How it was run: as §1

[9] = Quantitative High-Throughput drug screen in 47 multiple myeloma cell lines against the NCATS MIPE library collection: PE2_PLB cell viability assay (AID 1919869); note: nearly all actives have a fitted effect of over 35% in size
How it was run: as §1

[10] = Quantitative High-Throughput drug screen in 47 multiple myeloma cell lines against the NCATS MIPE library collection: PCM6_Riken cell viability assay (AID 1919870); note: nearly all actives have a fitted effect of over 30% in size
How it was run: as §1

[11] = Quantitative High-Throughput drug screen in 47 multiple myeloma cell lines against the NCATS MIPE library collection: OPM2_DSMZ cell viability assay (AID 1919872); note: nearly all actives have a fitted effect of over 30% in size
How it was run: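 Relative luminescence from CellTiter-Glo served as the viability signal, referenced to DMSO-treated (100%) and cell-free medium (0%) controls. Treatment lasted 48 hours at 37C with 500 cells per well.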

[12] = Quantitative High-Throughput drug screen in 47 multiple myeloma cell lines against the NCATS MIPE library collection: KMS28BM_JCRB cell viability assay (AID 1919874); note: nearly all actives have a fitted effect of over 35% in size
How it was run: as §1

[13] = Quantitative High-Throughput drug screen in 47 multiple myeloma cell lines against the NCATS MIPE library collection: KMS34_JCRB cell viability assay (AID 1918985); note: nearly all actives have a fitted effect of over 40% in size
How it was run: as §1

[14] = Quantitative High-Throughput drug screen in 47 multiple myeloma cell lines against the NCATS MIPE library collection: RPMI8226_ATCC cell viability assay (AID 1919871); note: nearly all actives have a fitted effect of over 30% in size
How it was run: as §1

[15] = Quantitative High-Throughput drug screen in 47 multiple myeloma cell lines against the NCATS MIPE library collection: KMS11_JCRBsus cell viability assay (AID 1919873); note: nearly all actives have a fitted effect of over 50% in size
How it was run: as §1

[16] = Quantitative High-Throughput drug screen in 47 multiple myeloma cell lines against the NCATS MIPE library collection: OCIMY7_PLB cell viability assay (AID 1918987); settings: OCI-MY7 myeloma viability, CellTiter-Glo ATP, 48 h; viability (% of DMSO): at 45.8 µM (top of the series); note: nearly all actives have a fitted effect of over 65% in size
How it was run: as §1

[17] = Quantitative High-Throughput drug screen in 47 multiple myeloma cell lines against the NCATS MIPE library collection: OCIMY5_PLB cell viability assay (AID 1918988); note: nearly all actives have a fitted effect of over 65% in size
How it was run: as §1
Potency is the fitted concentration of half-maximal effect.

SMILES | Potency [1] | Potency [2] | Potency [3] | Potency [4] | Potency [5] | Potency [6] | Potency [7] | Potency [8] | Potency [9] | Potency [10] | Potency [11] | Potency [12] | Potency [13] | viability [7] | Potency [14] | Potency [15] | Potency [16] | Potency [17]
COc1ccc(Nc2nccc(NCCO)n2)cc1 | inactive | inactive | inactive | 1.66 µM (active) | inactive |  |  |  |  |  |  |  |  |  |  |  |  | 
O=C(Nc1ccc(Oc2ccnc3[nH]ccc23)c(F)c1)c1cccn(-c2ccc(F)cc2)c1=O |  | 26.4 µM (active) | 26.4 µM (active) | 20.9 µM (active) | inactive | inactive | 18.7 µM (active) | inactive | inactive | 23.5 µM (active) | inactive | inactive |  |  |  |  |  | 
NC(=O)c1ncn([C@@H]2O[C@H](CO)[C@@H](O)[C@@H]2O)c1O | inactive | inactive |  | inactive | inactive | inactive |  | inactive | inactive | inactive | inactive | inactive | inactive | 102% | inactive | inactive |  | 
OCC(O)C(O)C(O)CO (stereo unspecified) | inactive | inactive | inactive |  |  | inactive |  |  | inactive | inactive | inactive |  | inactive |  |  |  | inactive | 
O=C(NC1CC1)c1cccc(-c2ccc3c(NC(=O)C4CC4)n[nH]c3c2)c1 | inactive | 1.48 µM (active) | 1.05 µM (active) | 9.35 µM (active) |  | 14.8 µM (active) |  |  |  |  | 14.8 µM (active) |  | 20.9 µM (active) |  |  | 7.43 µM (active) |  | 0.332 µM (active)
CC[C@H]1OC(=O)[C@H](C)[C@@H](O[C@H]2C[C@@](C)(OC)[C@@H](O)[C@H](C)O2)[C@H](C)[C@@H](O[C@@H]2O[C@@H](C)C[C@H](N(C)C)[C@@H]2O)[C@](C)(O)C[C@@H](C)C(=O)[C@H](C)[C@@H](O)[C@]1(C)O | inactive |  | 4.18 µM (active) | inactive |  | inactive |  |  |  | inactive | inactive | inactive |  |  | inactive | inactive |  | inactive
Cc1onc(-c2ccccc2)c1C(=O)N[C@@H]1C(=O)N2[C@@H](C(=O)O)C(C)(C)S[C@@H]12 |  | inactive | inactive |  |  | inactive |  | inactive |  | inactive | inactive | inactive |  | 123% | inactive |  | inactive | inactive
NC(=O)N1CCC(CC(=O)N2CCC([C@H]3c4ncc(Br)cc4CCc4cc(Cl)cc(Br)c43)CC2)CC1 | 4.18 µM (active) | 16.6 µM (active) | 5.26 µM (active) | 13.2 µM (active) |  | 23.5 µM (active) | 18.7 µM (active) | 18.7 µM (active) | 14.8 µM (active) | 20.9 µM (active) |  | 20.9 µM (active) | 20.9 µM (active) |  | 16.6 µM (active) | 10.5 µM (active) | 0.743 µM (active) | 9.35 µM (active)
CCNC(=O)c1cc2c(-c3cc(OCCN4CCCC4)c(Cl)cc3Cl)nc(N)nc2s1 | 0.418 µM (active) | 1.66 µM (active) | 0.833 µM (active) | 0.743 µM (active) | 1.48 µM (active) | 0.833 µM (active) | 2.35 µM (active) | 1.05 µM (active) | 1.66 µM (active) | 0.743 µM (active) | 2.96 µM (active) | 1.32 µM (active) | 1.32 µM (active) |  | 1.18 µM (active) | 0.59 µM (active) |  | 0.743 µM (active)
C#C[C@]1(O)CC[C@@H]2[C@@H]3CCc4cc(O)ccc4[C@H]3CC[C@@]21C |  | 4.18 µM (active) | 3.32 µM (active) | 3.32 µM (active) |  |  | 14.8 µM (active) | 14.8 µM (active) |  | 14.8 µM (active) |  | 4.69 µM (active) |  |  |  | 10.5 µM (active) | 3.72 µM (active) | 7.43 µM (active)
O=C(NNC(=O)c1ccc(CNS(=O)(=O)c2ccc(F)c(Cl)c2)cc1)c1ccccc1 |  | inactive |  | inactive | inactive |  |  | inactive | inactive | inactive | inactive | inactive | inactive | 126% | inactive | inactive |  | inactive
Cn1cc(C[C@@H](N)C(=O)O)c2ccccc21 |  | inactive | inactive |  |  |  | 7.24 µM (active) |  | inactive |  | inactive | inactive | 4.57 µM (active) |  | inactive | inactive |  | inactive
C=CC(=O)Nc1cc(NC(=O)c2ccc(C)c(NC(=O)c3ccno3)c2)cc(C(F)(F)F)c1 |  | 16.6 µM (active) | 14.8 µM (active) | 16.6 µM (active) | 20.9 µM (active) |  | 18.7 µM (active) | 20.9 µM (active) | 16.6 µM (active) | 16.6 µM (active) |  | 20.9 µM (active) |  |  |  | 11.8 µM (active) |  | 18.7 µM (active)
CC(=O)OCC(=O)[C@@]12N=C(C)O[C@H]1C[C@H]1[C@@H]3CCC4=CC(=O)C=C[C@]4(C)[C@@H]3[C@@H](O)C[C@@]12C |  |  | 16.6 µM (active) |  |  | inactive |  |  | inactive | 11.8 µM (active) | inactive | inactive | inactive | 135% |  | 0.935 µM (active) |  | 
Cn1cc(C=CC(=O)c2cccc(F)c2)cc1C=CC(=O)NO | 11.8 µM (active) | 2.35 µM (active) | 5.9 µM (active) |  |  | 23.5 µM (active) |  | 14.8 µM (active) | 20.9 µM (active) |  | 23.5 µM (active) |  | 16.6 µM (active) |  |  | 14.8 µM (active) | 11.8 µM (active) | 14.8 µM (active)
CN(C)c1ccc(C(=O)NCCCCCCC(=O)NO)cc1 | 0.0833 µM (active) | 1.87 µM (active) | 1.18 µM (active) | 0.148 µM (active) | 0.332 µM (active) | 0.296 µM (active) | 1.48 µM (active) | 1.18 µM (active) | 2.35 µM (active) | 0.662 µM (active) | 0.935 µM (active) | 0.526 µM (active) | 0.662 µM (active) |  |  | 0.743 µM (active) |  | 0.469 µM (active)
O=C(CN1C(=O)C2(CCCC2)NC[C@H]1c1cc(F)cc(F)c1)Nc1ccc2c(c1)C[C@@]1(C2)C(=O)Nc2ncccc21 | inactive | inactive | inactive | inactive | inactive | inactive |  |  |  |  | inactive | inactive | inactive | 120% |  | inactive |  | inactive
